Test results taken from PubChem BioAssay (NCI).
This is part of a sample that, as a whole, favours compounds with a hit. Of some 79,000 tested, about 15% had one in any assay. A number with no mark means an inactive call. Activity calls are given as the source filed them. No stated cut-off is given here; in the data, active means growth inhibition above about 70%; inactive means the rest.

Assays:
[1] = NCI Yeast Anticancer Drug Screen. Data for the rad50 strain (AID 155);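 further: 0% = growth of vehicle-only cultures of the same strain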; conditions: S. cerevisiae rad50 strain growth inhibition, active compounds read high
Summary of the method: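 DNA repair mutant yeast, compound exposure, growth read-out; inhibition is taken relative to vehicle.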

[2] = NCI Yeast Anticancer Drug Screen. Data for the mec2-1 strain (AID 157); conditions: S. cerevisiae mec2-1 strain, active compounds read high
Summary of the method: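 Each compound was tested on mec2-1 yeast, a strain altered in DNA damage repair or cell cycle control. Growth inhibition is reported relative to vehicle.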

[3] = NCI Yeast Anticancer Drug Screen. Data for the sgs1 mgt1 strain (AID 161);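 further: 0% = growth of cultures given vehicle only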; conditions: S. cerevisiae sgs1 mgt1 strain, active compounds read high
Summary of the method: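 Read-out: growth inhibition vs vehicle controls. Cells: mutant yeast strain deficient in DNA damage repair.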

[4] = NCI Yeast Anticancer Drug Screen. Data for the cln2 rad14 strain (AID 165);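 further: 0% = growth equal to vehicle treated cultures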; conditions: S. cerevisiae cln2 rad14 strain, active compounds read high
Summary of the method: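 Test compounds were added to cln2 rad14 yeast cultures; inhibition of growth was then determined by comparison with vehicle treatment.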

[5] = NCI Yeast Anticancer Drug Screen. Data for the bub3 strain (AID 167); conditions: S. cerevisiae bub3 mutant strain, active compounds read high
Summary of the method: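 In this screen, a yeast mutant lacking normal mitotic checkpoint function is challenged with compound. Relative growth versus vehicle gives the inhibition value.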

[6] = NCI Yeast Anticancer Drug Screen. Data for the mlh1 rad18 strain (AID 175); conditions: S. cerevisiae mlh1 rad18 strain growth inhibition, active compounds read high
Summary of the method: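 Inhibition values reflect reduced growth of mutant yeast versus vehicle-treated controls following compound exposure; the mutations affect DNA damage repair.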

[7] = at 5.0 µM (retest, dose inferred, filed as 0.5)
[8] = at 50.0 µM (retest, dose inferred, filed as 5.0)

SMILES	growth inhibition [1, 7]	growth inhibition [1, 8]	growth inhibition ([1]; at 50.0 µM)	growth inhibition [2, 7]	growth inhibition [2, 8]	growth inhibition ([2]; at 50.0 µM)	growth inhibition [3, 7]	growth inhibition [3, 8]	growth inhibition ([3]; at 50.0 µM)	growth inhibition [4, 7]	growth inhibition [4, 8]	growth inhibition ([4]; at 50.0 µM)	growth inhibition [5, 7]	growth inhibition [5, 8]	growth inhibition ([5]; at 50.0 µM)	growth inhibition [6, 7]	growth inhibition [6, 8]	growth inhibition ([6]; at 50.0 µM)
COc1ccc2sc3c(C)ccc(NCC4CCCN5CCCCC45)c3c(=O)c2c1 (configuration not stated)	42%	81% (active)	97.2% (active)	12%	88% (active)	99.6% (active)	32%	76% (active)	99.3% (active)	16%	85% (active)	99.2% (active)	21%	92% (active)	99.5% (active)	27%	81% (active)	99.4% (active)
Oc1c(Cl)ccc2cccnc12	97% (active)	98% (active)	92% (active)	98% (active)	99% (active)	93.8% (active)	91% (active)	80% (active)	94.1% (active)	98% (active)	97% (active)	92.5% (active)	99% (active)	99% (active)	92.8% (active)	95% (active)	98% (active)	91.7% (active)
OC1c2ccccc2C2(O)C1C(c1ccccc1)C(c1ccccc1)C2(O)c1ccccc1 (configuration not stated)	32%	95% (active)	96.7% (active)	-1%	97% (active)	97% (active)	25%	96% (active)	98% (active)	-4%	94% (active)	95.1% (active)	-1%	95% (active)	94.8% (active)	30%	94% (active)	95.7% (active)
CSC1NNC2(C(=O)N1)c1ccccc1-c1ccccc12 (configuration not stated)	-2%	96% (active)	87.3% (active)	-15%	98% (active)	87.9% (active)	2%	96% (active)	90.7% (active)	9%	96% (active)	88.5% (active)	13%	97% (active)	91.7% (active)	-1%	96% (active)	88.8% (active)
BrCc1ccccc1C[P+](c1ccccc1)(c1ccccc1)c1ccccc1	55%	98% (active)	89.5% (active)	52%	99% (active)	90.7% (active)	54%	99% (active)	85.5% (active)	25%	97% (active)	82.3% (active)	47%	98% (active)	89.7% (active)	69%	98% (active)	88.2% (active)
c1ccc2c(c1)CCc1[nH]c3c(c1-2)-c1ccccc1CC3	24%	94% (active)	87.5% (active)	16%	96% (active)	91.2% (active)	21%	94% (active)	90.4% (active)	62%	95% (active)	88.4% (active)	69%	94% (active)	89.8% (active)	31%	91% (active)	86.3% (active)
NC(CSSCC(N)=NCCCCCSC12CC3CC(CC(C3)C1)C2)=NCCCCCSC12CC3CC(CC(C3)C1)C2	-2%	22%	99.2% (active)	1%	11%	99.6% (active)	1%	12%	99.5% (active)	3%	2%	98.8% (active)	5%	15%	98.7% (active)	0%	16%	99.3% (active)
O=C(NNc1nc(-c2ccccc2)cs1)C(F)(F)F	83% (active)	97% (active)	86.8% (active)	74% (active)	98% (active)	89.7% (active)	91% (active)	99% (active)	87.5% (active)	50%	91% (active)	87% (active)	97% (active)	99% (active)	85.7% (active)	93% (active)	94% (active)	91.2% (active)
Cc1ccc(Sc2ccc3ccccc3n2)cc1	2%	-34%	36%	-3%	46%	37.5%	15%	37%	50.2%	-18%	-24%	50.2%	1%	30%	67%	0%	18%	2.25%
